Source: PubChem
Sampled rows, rich in hits. Any-hit rate of the full collection: about 2.4%.
C diff growth: C. difficile growth inhibitors, primary screen, HTS | Clostridium difficile clinical isolate growth, OD600, 24 h; active compounds read low | growth activity, negative = inhibition, % at 16 µg/mL (by protocol) | 86,000 tested, 0.25% active | AID 1259249, 2017;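 active = mean growth activity at or below -80% and every replicate also at or below -80%; inconclusive = mean at or below -80% but some replicate above -80%; inactive = mean growth activity above -80%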;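 note: 0% = DMSO wells and -100% = levofloxacin 16 µg/mL wells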
Pf Dd2 growth: P. falciparum Dd2 growth inhibitors, primary screen, SYBR Green fluorescence, single dose replicates. activity change, % at 10 µM. 72 h; active compounds read low. 94,000 tested, 2.3% active. AID 1159554, 2015; in the data active = activity change below about -80%; inconclusive = no clear call, values can overlap the other calls
* marks the source's active call; other numbers are inactive results; ? = inconclusive; . = no result shown; ! = not active in a repeat.

SMILES	C diff growth	Pf Dd2 growth
C[C@@H]1CCCCO[C@@H](CN(C)C(=O)Nc2ccccc2)[C@@H](C)CN([C@@H](C)CO)C(=O)c2cc(NS(=O)(=O)c3ccc(Cl)cc3)ccc2O1	15	-69
C[C@H](CO)N1C[C@H](C)[C@@H](CN(C)CC2CC2)Oc2c(NC(=O)C3CCOCC3)cccc2C1=O	-4	11
COc1ccc2c3c(n(C)c2c1)[C@H](CO)N(Cc1ccccc1F)CC31CN(C(C)=O)C1	6	-25
C[C@@H]1CN([C@@H](C)CO)S(=O)(=O)c2ccc(-c3ccncc3)cc2O[C@@H]1CN(C)Cc1ccc(Oc2ccccc2)cc1	5	-84*
C[C@@H]1CCCCO[C@H](CN(C)C(=O)Nc2ccc(C(F)(F)F)cc2)[C@@H](C)CN([C@@H](C)CO)C(=O)c2cc(NC(=O)Cc3ccccc3)ccc2O1	-2	-89*
CCCC#Cc1ccc2c(c1)[C@H]1[C@H](CCN1Cc1ccccc1F)[C@@H](CO)N2	14	-83*
C[C@H](CO)N1C[C@H](C)[C@@H](CN(C)Cc2ccc3c(c2)OCO3)OCCCC[C@H](C)Oc2ccc(NS(=O)(=O)c3cn(C)cn3)cc2C1=O	.	-2
CCCN1C[C@@H](C)[C@@H](OC)CN(C)C(=O)c2cc(NC(=O)Nc3c(C)noc3C)ccc2OC[C@@H]1C	.	18
COc1ccc(S(=O)(=O)N(C)C[C@H]2OCCCC[C@@H](C)Oc3ccc(NC(=O)Nc4ccc(F)cc4)cc3C(=O)N([C@H](C)CO)C[C@H]2C)cc1	8	-80
C[C@@H]1CCCCO[C@@H](CN(C)Cc2ccc(Cl)c(Cl)c2)[C@@H](C)CN([C@H](C)CO)C(=O)c2cc(NC(=O)CCCCCC(=O)Nc3ccccc3N)ccc2O1	-13	-67
COc1ccc(S(=O)(=O)Nc2ccc3c(c2)CC(=O)N([C@@H](C)CO)C[C@@H](C)[C@@H](CN(C)C(=O)Nc2ccc(F)cc2)O3)cc1	2	14
C[C@@H]1CCCCO[C@H](CN(C)C(=O)Nc2ccc(C(F)(F)F)cc2)[C@@H](C)CN([C@H](C)CO)C(=O)c2cc(NC(=O)c3ccccc3)ccc2O1	5	-59
CC(C)NC(=O)N(C)C[C@H]1OCCCC[C@H](C)Oc2ccc(NC(=O)c3ccccc3)cc2C(=O)N([C@H](C)CO)C[C@H]1C	21	-24
CCC(=O)N1CCC2(CC1)CN(CC1CCCCC1)[C@@H](CO)c1c2c2ccc(OC)cc2n1C	3	-85*
C[C@H](CO)N1C[C@H](C)[C@H](CN(C)CC2CCCCC2)Oc2ccc(NC(=O)c3ccncc3)cc2C1=O	-3	-3
C[C@H](CO)N1C[C@H](C)[C@H](CN(C)Cc2ccc(C(F)(F)F)cc2)Oc2c(NC(=O)CCCCCC(=O)Nc3ccccc3N)cccc2C1=O	5	-86*
CC(C)NC(=O)NCC[C@H]1CC[C@@H](NS(=O)(=O)c2ccc(-c3ccccc3)cc2)[C@@H](CO)O1	-5	1
OC[C@H]1[C@H](c2ccc(-c3cccnc3)cc2)[C@H]2CN(CC3CCOCC3)CCCCN21	-9	-34
CC(C)NC(=O)Nc1ccc2c(c1)C(=O)N([C@@H](C)CO)C[C@@H](C)[C@H](CN(C)C(=O)Nc1cccc3ccccc13)OCCCC[C@H](C)O2	-9	-86*
COc1ccc(S(=O)(=O)N(C)C[C@H]2OCCCC[C@@H](C)Oc3ccc(NS(=O)(=O)c4cccs4)cc3C(=O)N([C@H](C)CO)C[C@H]2C)cc1	-13	-72
CN(C)C(=O)c1ccc(-c2ccccc2[C@H]2[C@@H](C#N)N(C(=O)C3CC3)[C@@H]2CO)cc1	1	37
COc1ccc2c3c([nH]c2c1)[C@H](CO)N(Cc1nccs1)CC31CN(Cc2cccnc2)C1	6	-88*
CCCN(C)C[C@H]1Oc2cc(C#CC3CCCC3)ccc2S(=O)(=O)N([C@H](C)CO)C[C@H]1C	6	-84*
N#Cc1cccc(-c2ccc3c(c2)[C@@H]2[C@@H](CCN2Cc2ccc4c(c2)OCO4)[C@@H](CO)N3)c1	-98*	-55
C[C@@H]1CN([C@H](C)CO)C(=O)c2cccc(NC(=O)c3nc4ccccc4s3)c2O[C@@H]1CN(C)C(=O)Nc1ccc2c(c1)OCO2	.	-57
SMILES	C diff growth	Pf Dd2 growth
C[C@@H]1CN([C@@H](C)CO)C(=O)c2cc(NC(=O)c3ccccc3)ccc2O[C@@H](C)CCCCO[C@@H]1CN(C)S(=O)(=O)c1ccc(F)cc1	8	-81*
Cc1noc(C)c1NC(=O)Nc1ccc2c(c1)C(=O)N([C@@H](C)CO)C[C@H](C)[C@@H](CN(C)S(C)(=O)=O)O2	.	-15
COc1ccc(NC(=O)N(C)C[C@H]2OCCCC[C@H](C)Oc3ccc(NC(=O)c4ccccc4)cc3C(=O)N([C@@H](C)CO)C[C@H]2C)cc1	-3	-89*
CCC(=O)N1CCC2(CC1)CN(Cc1cccc(Cl)c1)[C@H](CO)c1c2c2ccc(OC)cc2n1C	6	-89*
C[C@@H]1CN([C@H](C)CO)C(=O)c2cccc(NC(=O)CCCCCC(=O)Nc3ccccc3N)c2O[C@@H]1CN(C)Cc1ccc(C(F)(F)F)cc1	-2	-92*
CNC(=O)C[C@@H]1CC[C@H]2[C@H](COc3ccc(NC(=O)C4CCCCC4)cc3C(=O)N2C)O1	2	8
C[C@@H]1CN([C@@H](C)CO)C(=O)Cc2cc(NC(=O)CCCCCC(=O)Nc3ccccc3N)ccc2O[C@@H]1CN(C)Cc1ccc(Cl)c(Cl)c1	0	-33
O=C(Nc1ccccc1F)N1CCCCN2[C@H](C1)[C@H](c1ccc(-c3cccnc3)cc1)[C@@H]2CO	-13	20
C[C@@H]1CCCCO[C@@H](CN(C)Cc2ccc(C(=O)Nc3ccccc3N)cc2)[C@@H](C)CN([C@H](C)CO)C(=O)c2cc(NS(=O)(=O)c3ccc(F)cc3)ccc2O1	1	-77
COc1ccc(NC(=O)Nc2ccc3c(c2)C(=O)N([C@H](C)CO)C[C@@H](C)[C@@H](CN(C)S(=O)(=O)c2ccc(F)cc2)OCCCC[C@@H](C)O3)cc1	-7	-81*
Cc1cc(C(=O)Nc2cccc3c2O[C@H](CN(C)Cc2ccc(C(=O)O)cc2)[C@@H](C)CN([C@H](C)CO)C3=O)n(C)n1	2	7
C[C@H]1CN([C@@H](C)CO)C(=O)c2cc(-c3ccc(F)cc3)cnc2O[C@H]1CN(C)Cc1cncnc1	-3	2
COc1ccccc1CN1C[C@@H]2N[C@H](C1)C2c1ccc(-c2ccc(C#N)cc2)cc1 (some centres not stated)	2	-82*!
CCCN(C)C[C@H]1Oc2ncc(C#Cc3ccccc3OC)cc2C(=O)N([C@@H](C)CO)C[C@H]1C	.	78
C[C@@H]1CCCCO[C@@H](CN(C)C)[C@H](C)CN([C@H](C)CO)C(=O)c2cc(NC(=O)Nc3cccc4ccccc34)ccc2O1	3	-74
COc1ccc(C#Cc2ccc([C@H]3[C@H]4CN(Cc5ccccc5F)CCCCN4[C@H]3CO)cc2)cc1	0	-35
COc1ccc2c3c([nH]c2c1)[C@H](CO)N(C(=O)Cc1ccccc1)CC31CCN(C(=O)Cc2ccccc2)CC1	3	-67
COc1ccc(S(=O)(=O)N(C)C[C@H]2OCc3ccccc3-c3c(n(C)c4ccccc34)C(=O)N([C@@H](C)CO)C[C@H]2C)cc1	.	-83*
C[C@H](O)C#Cc1ccc2c(c1)O[C@@H](CN(C)CC1CC1)[C@H](C)CN([C@H](C)CO)S2(=O)=O	-7	-45
Cc1noc(C)c1S(=O)(=O)Nc1ccc2c(c1)C(=O)N([C@H](C)CO)C[C@@H](C)[C@@H](CN(C)C(=O)NC1CCCCC1)OCCCC[C@@H](C)O2	0	-84*
COCc1cn([C@H]2C[C@@H]3O[C@H](CO)CC[C@@H]3O[C@@H]2CCc2ccc(-c3ccc(OC)cc3)cc2)nn1	2	-38
